SW480 rerep – DNA re-replication induction in SW480 cells. AID 624297. Potency, µM (top dose mostly 46.1 µM), for the others: at the top dose re-replication activation, actives largely listed as activators. SW480 DNA re-replication, Hoechst DNA content imaging, 48 h. 340,000 tested, 1.8% active; also: potency is read from the fitted curve at half-maximal effect; % of control where 0% means no effect; nearly all actives have a fitted effect of over 55% in size
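Compounds, transferred as 23 nL by pin tool, were incubated with cells for 48 hr; DNA content per nucleus was then quantified by Hoechst staining and fluorescence plate imaging.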
DT40 TDP1 CPT – DT40-hTDP1 cell growth loss with CPT. chicken DT40 Tdp1-/-;hTDP1 cells + 20 nM CPT, ATP luminescence, 48 h. Potency, µM (series often up to 46.2 µM), without a hit: at the top dose activity change, negative = growth inhibition, usual class: inhibitors. 420,000 tested, 12% active; also: potency is read from the fitted curve at half-maximal effect; % is scaled to controls: 0 for no effect and ±100 for the full control effect; nearly all actives have a fitted effect of over 55% in size
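Chicken DT40 Tdp1-/- cells stably complemented with human TDP1 were seeded at 400 cells/well in medium containing 20 nM camptothecin, exposed to pin-transferred compounds, and grown at 37 °C for at least 48 hr. Viability was read as ATP luminescence.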
IL-1B inflam inh – inhibitors of inflammasome signaling (IL-1 beta secretion); AID 743279; activity change, % at 57.5 µM; 360,000 tested, 4.7% active; THP-1 LPS/ATP IL-1B secretion, AlphaLISA, 16 h; stronger effect = lower value; in the data active = activity change below about -50%; inconclusive = mostly about -30% to -49%; also: % is scaled to controls: 0 for no effect and ±100 for the full control effect
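Secreted IL-1B measured by AlphaLISA bead assay after 16 h compound exposure of THP-1 cells; compounds (final up to 57.5 uM) added 1 h before LPS (250 ng/mL) and ATP (1.25 mM) stimulation; lower signal means less secretion.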
DT40 TDP1 no CPT – qHTS for Inhibitors of human tyrosyl-DNA phosphodiesterase 1 (TDP1): qHTS in cells in absence of CPT. DT40 Tdp1-/- hTDP1 cells, no CPT, ATP luminescence, 48 h. Potency, µM (titrated, usually from 46.2 µM), inactives show top-dose activity change, negative = growth inhibition, most hits filed as inhibitors. 420,000 tested, 15% active. AID 686978, 2013; also: potency is read from the fitted curve at half-maximal effect; % is scaled to controls: 0 for no effect and ±100 for the full control effect; nearly all actives have a fitted effect of over 55% in size
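Seeded 400 DT40-hTDP1 cells/well (vehicle DMSO, no 20 nM CPT); pinned compounds; ≥48 hr at 37 °C; CellTiter-Glo luminescence as viability measure.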
MCF10A rereplic – induces DNA re-replication in MCF 10a normal breast cells. Potency, µM (highest dose often 46.1 µM), inactives show at the top dose activity, positive = re-replication, actives largely listed as activators. MCF 10A DNA re-replication, Hoechst nuclear intensity, 48 h. 350,000 tested, 2.9% active. AID 624296; also: potency is read from the fitted curve at half-maximal effect; % of control where 0% means no effect; nearly all actives have a fitted effect of over 50% in size
BCR signal inh – inhibitors of chronic active B-cell receptor signaling; ABC-DLBCL IkBa-CBG/CBR reporter, luminescence ratio, 4 h; Potency, µM (highest dose often 46.1 µM), without a hit: at the highest dose activity change, negative = inhibition, usual class: inhibitors; 340,000 tested, 0.05% active; AID 493014; active = well fitted inhibition curve with a large enough effect in the signal ratio, with a control signal flat, not every such curve was filed as active; inconclusive = small, poorly fitted or top-dose-only effect, or effect the other way, or a change in a side signal; the % refers to the signal ratio;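 also: potency is read from the fitted curve at half-maximal effect; plate controls were basal doxycycline-induced cells for no effect and cells given 10 µM MG132 for full effect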
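Doxycycline induced both beetle luciferases in TMD8 lymphoma cells; IKK-driven degradation limits the IkappaBalpha-fused green signal, while red luminescence normalises for cell number and nonspecific effects. Compounds tested up to 46 uM, 4 hrs.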
* marks the source's active call; other numbers are inactive results; [ ] = another dose, or the depositor's remark. Sampled rows, rich in hits. Any-hit rate of the full collection: about 19%. Unless noted, calls follow the shape of the dose curve; as a rule, active = well fitted curve in the direction sought with a large enough effect; inconclusive = small, poorly fitted or top-dose-only effect, or another doubt; inactive = no such curve, though single readings can be large; an effect the other way counts as inactive or inconclusive.

COc1ccc([C@]23Cc4cc(OC)c(OC)cc4C(O2)C2=C(CC4(CCCCC4)OC2=O)O3)cc1 was read as BCR signal inh 19%[9.22 µM].
`O=C(Nc1nc(-c2cc3ccccc3oc2=O)cs1)c1ccc(Br)o1` gave SW480 rerep -7%, DT40 TDP1 CPT -16%, IL-1B inflam inh 0, DT40 TDP1 no CPT -25%, MCF10A rereplic inconclusive and BCR signal inh 3%.
CC(=O)N1CCCc2cc(S(=O)(=O)N(C)Cc3ccccc3)ccc21 was read as SW480 rerep -7%[9.22 µM], DT40 TDP1 CPT inconclusive, IL-1B inflam inh -19, DT40 TDP1 no CPT 21µM*, MCF10A rereplic 16% and BCR signal inh -3%.
For Cc1cccc(C)c1NC(=O)CN(C)S(=O)(=O)c1ccc2[nH]c3c(c2c1)CCCC3 the results were DT40 TDP1 CPT inconclusive and DT40 TDP1 no CPT 21µM*.
CC(C)CN(CC(C)C)CC(O)COc1ccc([N+](=O)[O-])cc1 (configuration not stated) was read as SW480 rerep -11%, DT40 TDP1 CPT inconclusive, IL-1B inflam inh inconclusive, DT40 TDP1 no CPT 18µM*, MCF10A rereplic 5% and BCR signal inh 1%.
For O=C(NCc1cc(Cl)cc(Cl)c1)c1csc(COCCO)n1 the results were DT40 TDP1 CPT -25%, IL-1B inflam inh 5 and DT40 TDP1 no CPT -13%.
Screening O=C1OCCN1C(=O)[C@H]1[C@H](c2ccccc2)C(c2ccccc2)=NN1c1ccc(Br)cc1 returned SW480 rerep 18µM*, DT40 TDP1 CPT -26%, IL-1B inflam inh -7, DT40 TDP1 no CPT inconclusive, MCF10A rereplic inconclusive and BCR signal inh 9%.
Screening COc1cc2c3c(c1)C1(C(=O)N3C(C)(C)C=C2C)C(C#N)=C(N)Oc2cc(O)ccc21 (configuration not stated) returned SW480 rerep 0%, DT40 TDP1 CPT 5%, IL-1B inflam inh -10, DT40 TDP1 no CPT -6% and MCF10A rereplic 14%.
For COC(=O)COc1ccc(-c2ccc(F)cc2)cc1C=O the results were SW480 rerep 2%, DT40 TDP1 CPT inconclusive, IL-1B inflam inh -12, DT40 TDP1 no CPT inconclusive, MCF10A rereplic 2% and BCR signal inh inconclusive.
For CCCC(=O)Nc1nn(C)c2nc3cc(C)ccc3cc12 the results were BCR signal inh 10%.
`COc1ccc(-c2c(C#N)c(SCC(=O)c3cc4ccccc4oc3=O)nc(C)c2C(=O)Nc2ccccc2)cc1` gave SW480 rerep 21µM*, DT40 TDP1 CPT inconclusive, IL-1B inflam inh 26, DT40 TDP1 no CPT inconclusive, MCF10A rereplic 5.2µM* and BCR signal inh inconclusive.
Screening O=C(CSc1nc2c(c(=O)n1-c1ccccc1)SCC2)N1CCOCC1 returned SW480 rerep -24%, DT40 TDP1 CPT -6%, IL-1B inflam inh -6, DT40 TDP1 no CPT 7%, MCF10A rereplic 0% and BCR signal inh -2%.
CC(C)(C)NC(=O)C1c2ccccc2OCC(=O)N1Cc1ccccc1 (configuration not stated) was read as DT40 TDP1 CPT -4%, IL-1B inflam inh -6 and DT40 TDP1 no CPT -10%.

Screens deposited in PubChem by National Center for Advancing Translational Sciences (NCATS).
